According to the supplement of paper PMC10849652:
Targets with a hit are over-represented here; the source holds about 7,900 in all. About 0.6% of all pairs of compound and target were hits. Unmarked numbers belong to inactive results.

Key:
Experiment in all cases: log2 fold change, soluble protein after heating vs DMSO (PISA); higher = thermal stabilisation; K562 cells, 10 uM, 30 min; active = over 0.2 and 3.5 SD of the protein, either way, in both replicates (recomputed)
IRAK-1-4 Inhibitor I = compound: C1COCCN1CCN2C3=CC=CC=C3N=C2NC(=O)C4=CC(=CC=C4)[N+](=O)[O-] [IRAK-1-4 Inhibitor I]
Summary of the method: (§1)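 Soluble protein was quantified by TMTpro 16plex LC-MS/MS after channel sums were equalised. It was obtained as the supernatant after 21,000xg for 90 min from pooled aliquots of K562 cells (2×10^6 cells/mL, 10 μM compound, 30 min) heated for 3 min across 48°C-58°C and extracted in PBS with 0.5% NP-40 at 4°C. Thermal stability values are relative to control samples and come from duplicates. They are given as log2 fold changes.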

ibrutinib = compound: C=CC(=O)N1CCC[C@@H](n2nc(-c3ccc(Oc4ccccc4)cc3)c3c(N)ncnc32)C1 [ibrutinib]
Summary of the method: as §1

[1] = compound: CC(=O)c1cnc2ccc(-c3cc(Cl)c(O)c(Cl)c3)nc2c1N[C@H]1CC[C@H](CN(C)C)CC1
Summary of the method: as §1

ralimetinib = compound: CC(C)(C)Cn1c(N)nc2ccc(-c3[nH]c(C(C)(C)C)nc3-c3ccc(F)cc3)nc21 [ralimetinib]
Summary of the method: as §1

[2] = compound: CC(C)(O)CC(=O)NCCn1ccc2ncnc(Nc3ccc(Oc4cccc(C(F)(F)F)c4)c(Cl)c3)c21
Summary of the method: as §1

[3] = compound: CC(C)C1=C2N=C(C=C(N2N=C1)NCC3=CC=CC=C3)NCCCCCCN
Summary of the method: as §1

[4] = compound: CC(C)C[C@@H](C=O)NC(=O)[C@H](CC(C)C)NC(=O)[C@H](CC(C)C)NC(=O)OCc1ccccc1
Summary of the method: as §1

pinometostat = compound: CC(C)N(C[C@H]1O[C@@H](n2cnc3c(N)ncnc32)[C@H](O)[C@@H]1O)[C@H]1C[C@@H](CCc2nc3cc(C(C)(C)C)ccc3[nH]2)C1 [pinometostat]
Summary of the method: as §1

[5] = compound: CC1=C(C(CC(=O)N1)C2=CC=C(C=C2)C(F)(F)F)C(=O)NC3=C(C=C4C(=C3)C=NN4)F
Summary of the method: as §1

[6] = compound: CC1=C(C2=C(C=C1)C(=O)C3=CC=CC=C3N2CCCN)C
Summary of the method: as §1

[7] = compound: CC1=C(C=C(C=C1)NC(=O)C2=CC(=CC=C2)C(C)(C)C#N)NC3=CC4=C(C=C3)N=CN(C4=O)C
Summary of the method: as §1

[8] = compound: CC1=C(C=C(C=C1)NC(=O)C2=CC(=CC=C2)N(C)C)NC(=O)C3=CC=C(C=C3)O
Summary of the method: as §1

[9] = compound: CC1=CC=C(C=C1)SC2=C3C=C(SC3=CN=C2)C(=O)N
Summary of the method: as §1

[10] = compound: CC1=NC(=CC=C1)C2=C(N=C(N2)C(C)(C)C)C3=CC4=NC=CN=C4C=C3
Summary of the method: as §1

Nexturastat A = compound: CCCCN(Cc1ccc(C(=O)NO)cc1)C(=O)Nc1ccccc1 [Nexturastat A]
Summary of the method: as §1

vemurafenib = compound: CCCS(=O)(=O)Nc1ccc(F)c(C(=O)c2c[nH]c3ncc(-c4ccc(Cl)cc4)cc23)c1F [vemurafenib]
Summary of the method: as §1

[11] = compound: CCCS(=O)(=O)Nc1ccc(F)c(C(=O)c2c[nH]c3ncc(Cl)cc23)c1F
Summary of the method: as §1

[12] = compound: CCCc1cc(C)[nH]c(=O)c1CNC(=O)c1cc(-c2ccnc(N3CCN(C)CC3)c2)cc2c1cnn2C(C)C
Summary of the method: as §1

givinostat = compound: CCN(CC)Cc1ccc2cc(COC(=O)Nc3ccc(C(=O)NO)cc3)ccc2c1 [givinostat]
Summary of the method: as §1

barasertib = compound: CCN(CCCOc1ccc2c(Nc3cc(CC(=O)Nc4cccc(F)c4)[nH]n3)ncnc2c1)CCOP(=O)(O)O [barasertib]
Summary of the method: as §1

UniProt Q9Y485, sequence (Q9Y485 whole entry, looked up): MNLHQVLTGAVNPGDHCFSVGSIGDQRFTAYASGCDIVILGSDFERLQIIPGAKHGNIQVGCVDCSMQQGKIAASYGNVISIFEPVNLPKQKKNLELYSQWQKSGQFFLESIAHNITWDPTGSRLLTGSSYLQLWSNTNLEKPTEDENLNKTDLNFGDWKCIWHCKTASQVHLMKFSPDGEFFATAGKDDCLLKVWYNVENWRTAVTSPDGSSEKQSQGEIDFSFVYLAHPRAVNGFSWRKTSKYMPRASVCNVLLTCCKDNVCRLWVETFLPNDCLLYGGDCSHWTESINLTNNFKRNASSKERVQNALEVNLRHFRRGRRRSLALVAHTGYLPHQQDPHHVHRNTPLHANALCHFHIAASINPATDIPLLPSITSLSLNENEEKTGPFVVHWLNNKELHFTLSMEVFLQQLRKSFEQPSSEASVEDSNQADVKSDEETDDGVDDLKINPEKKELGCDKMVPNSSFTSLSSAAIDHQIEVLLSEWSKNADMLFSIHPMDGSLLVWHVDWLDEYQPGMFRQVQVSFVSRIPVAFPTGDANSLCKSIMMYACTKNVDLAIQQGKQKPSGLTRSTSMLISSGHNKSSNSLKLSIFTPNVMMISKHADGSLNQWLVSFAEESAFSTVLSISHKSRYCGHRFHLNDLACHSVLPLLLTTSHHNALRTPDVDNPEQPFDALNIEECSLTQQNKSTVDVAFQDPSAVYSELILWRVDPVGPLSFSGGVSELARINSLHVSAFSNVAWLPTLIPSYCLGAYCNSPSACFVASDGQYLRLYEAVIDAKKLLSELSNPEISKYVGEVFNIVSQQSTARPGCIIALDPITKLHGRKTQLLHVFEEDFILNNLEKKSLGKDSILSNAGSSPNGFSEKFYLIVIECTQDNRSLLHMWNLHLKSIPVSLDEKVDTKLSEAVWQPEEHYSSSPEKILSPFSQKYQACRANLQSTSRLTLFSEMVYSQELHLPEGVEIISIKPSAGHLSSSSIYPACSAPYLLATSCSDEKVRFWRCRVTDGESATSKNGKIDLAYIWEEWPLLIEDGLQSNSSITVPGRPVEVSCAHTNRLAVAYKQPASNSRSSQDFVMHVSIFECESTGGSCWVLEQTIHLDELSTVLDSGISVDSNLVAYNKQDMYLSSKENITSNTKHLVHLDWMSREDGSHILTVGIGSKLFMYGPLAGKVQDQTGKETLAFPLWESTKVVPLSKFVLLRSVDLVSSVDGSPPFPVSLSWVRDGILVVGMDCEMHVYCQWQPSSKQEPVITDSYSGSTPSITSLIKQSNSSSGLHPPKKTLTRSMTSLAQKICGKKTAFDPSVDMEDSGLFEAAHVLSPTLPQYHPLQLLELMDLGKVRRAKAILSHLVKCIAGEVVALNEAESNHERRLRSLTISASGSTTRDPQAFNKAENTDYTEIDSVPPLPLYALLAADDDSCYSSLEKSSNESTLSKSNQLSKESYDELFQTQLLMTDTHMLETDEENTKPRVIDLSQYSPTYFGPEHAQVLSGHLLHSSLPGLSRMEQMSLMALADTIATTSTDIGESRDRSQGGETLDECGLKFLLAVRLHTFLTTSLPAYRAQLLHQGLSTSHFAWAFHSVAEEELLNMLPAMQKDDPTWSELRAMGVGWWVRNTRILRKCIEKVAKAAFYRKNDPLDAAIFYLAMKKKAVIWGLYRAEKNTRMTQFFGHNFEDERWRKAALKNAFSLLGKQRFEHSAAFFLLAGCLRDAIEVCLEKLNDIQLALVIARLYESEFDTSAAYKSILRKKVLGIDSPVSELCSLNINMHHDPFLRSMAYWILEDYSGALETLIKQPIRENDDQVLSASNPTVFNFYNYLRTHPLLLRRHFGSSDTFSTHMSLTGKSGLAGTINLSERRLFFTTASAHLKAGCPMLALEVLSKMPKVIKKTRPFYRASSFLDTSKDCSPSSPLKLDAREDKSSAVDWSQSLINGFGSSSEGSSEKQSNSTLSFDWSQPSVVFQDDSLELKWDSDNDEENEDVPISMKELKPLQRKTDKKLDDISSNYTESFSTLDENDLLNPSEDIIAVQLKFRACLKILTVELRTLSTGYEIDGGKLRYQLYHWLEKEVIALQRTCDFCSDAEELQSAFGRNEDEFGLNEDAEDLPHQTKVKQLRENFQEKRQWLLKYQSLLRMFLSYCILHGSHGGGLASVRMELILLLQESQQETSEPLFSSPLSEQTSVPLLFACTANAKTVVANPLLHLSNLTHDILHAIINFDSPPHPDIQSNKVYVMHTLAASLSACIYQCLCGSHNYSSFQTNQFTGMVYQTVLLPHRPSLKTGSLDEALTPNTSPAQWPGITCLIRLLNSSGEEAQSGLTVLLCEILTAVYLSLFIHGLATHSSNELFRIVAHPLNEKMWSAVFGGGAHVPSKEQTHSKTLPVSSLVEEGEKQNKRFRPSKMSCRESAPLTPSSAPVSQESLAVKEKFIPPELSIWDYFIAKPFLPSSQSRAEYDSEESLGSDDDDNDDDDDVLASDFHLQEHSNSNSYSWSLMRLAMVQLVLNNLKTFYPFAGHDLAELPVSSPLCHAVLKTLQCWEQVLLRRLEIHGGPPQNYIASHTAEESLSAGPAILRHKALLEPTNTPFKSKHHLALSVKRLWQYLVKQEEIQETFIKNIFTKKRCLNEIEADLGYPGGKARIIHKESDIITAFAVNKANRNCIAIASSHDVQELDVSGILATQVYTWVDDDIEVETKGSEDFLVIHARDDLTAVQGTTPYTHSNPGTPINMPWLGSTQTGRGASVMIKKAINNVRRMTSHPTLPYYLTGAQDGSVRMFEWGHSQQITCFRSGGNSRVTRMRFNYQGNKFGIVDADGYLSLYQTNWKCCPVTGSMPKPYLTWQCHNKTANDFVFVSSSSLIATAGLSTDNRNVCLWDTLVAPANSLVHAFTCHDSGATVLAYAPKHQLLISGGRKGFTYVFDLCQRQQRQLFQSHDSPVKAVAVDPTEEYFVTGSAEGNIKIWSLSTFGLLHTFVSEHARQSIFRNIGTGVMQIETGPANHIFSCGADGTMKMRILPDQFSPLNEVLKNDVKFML
UniProt Q9UPT5, sequence (Q9UPT5 whole entry, looked up): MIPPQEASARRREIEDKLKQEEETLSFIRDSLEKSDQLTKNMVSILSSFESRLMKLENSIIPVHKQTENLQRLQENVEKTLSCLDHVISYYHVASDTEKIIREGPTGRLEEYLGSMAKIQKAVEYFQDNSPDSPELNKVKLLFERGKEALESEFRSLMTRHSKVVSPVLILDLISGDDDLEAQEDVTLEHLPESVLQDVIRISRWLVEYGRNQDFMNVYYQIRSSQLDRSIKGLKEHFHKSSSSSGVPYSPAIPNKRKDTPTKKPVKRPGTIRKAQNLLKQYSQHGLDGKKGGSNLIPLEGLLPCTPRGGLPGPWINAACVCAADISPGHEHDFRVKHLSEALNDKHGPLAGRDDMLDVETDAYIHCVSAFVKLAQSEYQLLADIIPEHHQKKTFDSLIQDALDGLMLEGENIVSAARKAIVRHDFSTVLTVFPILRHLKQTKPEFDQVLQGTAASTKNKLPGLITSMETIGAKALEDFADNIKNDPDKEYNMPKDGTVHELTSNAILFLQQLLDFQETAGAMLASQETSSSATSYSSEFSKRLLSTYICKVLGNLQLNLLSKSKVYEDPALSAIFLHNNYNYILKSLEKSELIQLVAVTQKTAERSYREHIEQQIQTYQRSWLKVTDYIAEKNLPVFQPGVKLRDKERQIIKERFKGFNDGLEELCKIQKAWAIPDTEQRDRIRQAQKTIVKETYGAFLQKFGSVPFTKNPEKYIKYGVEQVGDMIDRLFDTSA
UniProt Q99848, sequence (Q99848 whole entry, looked up): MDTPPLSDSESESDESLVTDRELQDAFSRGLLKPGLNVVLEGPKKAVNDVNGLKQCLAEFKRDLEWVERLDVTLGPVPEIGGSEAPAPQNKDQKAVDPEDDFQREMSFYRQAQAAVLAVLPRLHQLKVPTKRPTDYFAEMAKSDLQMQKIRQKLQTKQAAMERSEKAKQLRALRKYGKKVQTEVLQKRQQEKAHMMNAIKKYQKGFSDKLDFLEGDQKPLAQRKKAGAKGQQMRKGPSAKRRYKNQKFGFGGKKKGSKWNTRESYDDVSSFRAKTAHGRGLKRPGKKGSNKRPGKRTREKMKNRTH
UniProt Q9NVR5, sequence (Q9NVR5 whole entry, looked up): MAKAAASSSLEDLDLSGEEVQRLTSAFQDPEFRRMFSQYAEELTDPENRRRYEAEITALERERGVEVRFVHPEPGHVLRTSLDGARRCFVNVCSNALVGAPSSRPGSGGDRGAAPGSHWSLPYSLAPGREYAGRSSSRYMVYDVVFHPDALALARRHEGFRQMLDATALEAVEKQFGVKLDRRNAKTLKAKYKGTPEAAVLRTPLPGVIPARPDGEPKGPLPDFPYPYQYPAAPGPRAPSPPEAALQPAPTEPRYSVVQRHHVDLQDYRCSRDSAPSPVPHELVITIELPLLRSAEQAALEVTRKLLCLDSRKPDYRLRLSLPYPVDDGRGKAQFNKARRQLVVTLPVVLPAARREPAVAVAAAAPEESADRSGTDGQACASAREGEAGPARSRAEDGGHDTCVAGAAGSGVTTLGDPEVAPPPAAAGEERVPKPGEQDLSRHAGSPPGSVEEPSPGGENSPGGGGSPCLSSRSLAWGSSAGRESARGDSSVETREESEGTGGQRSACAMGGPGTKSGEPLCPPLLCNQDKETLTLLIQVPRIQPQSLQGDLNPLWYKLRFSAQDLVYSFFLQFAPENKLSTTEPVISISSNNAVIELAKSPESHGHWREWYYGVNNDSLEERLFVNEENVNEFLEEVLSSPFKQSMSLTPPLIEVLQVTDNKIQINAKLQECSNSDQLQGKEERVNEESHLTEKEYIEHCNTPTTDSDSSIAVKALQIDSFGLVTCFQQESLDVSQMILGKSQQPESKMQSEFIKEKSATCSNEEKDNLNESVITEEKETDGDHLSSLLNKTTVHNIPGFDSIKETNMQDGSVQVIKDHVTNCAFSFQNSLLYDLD

Target	log2 fold change (IRAK-1-4 Inhibitor I)	log2 fold change (ibrutinib)	log2 fold change [1]	log2 fold change (ralimetinib)	log2 fold change [2]	log2 fold change [3]	log2 fold change [4]	log2 fold change (pinometostat)	log2 fold change [5]	log2 fold change [6]	log2 fold change [7]	log2 fold change [8]	log2 fold change [9]	log2 fold change [10]	log2 fold change (Nexturastat A)	log2 fold change (vemurafenib)	log2 fold change [11]	log2 fold change [12]	log2 fold change (givinostat)	log2 fold change (barasertib)
EBNA1BP2 (UniProt Q99848)	-0.143	-0.013	0.013	0.27	0.124	0.213	-0.026	0.439	0.006	-1.4 (active)	-0.014	-0.033	-0.07	-0.153	0.438	-0.042	0.004	0.113	0.174	-0.187
EIF4E2 (UniProt O60573)	0.064	-0.007	-0.272	0.012	-0.036	-0.109	0.118	0.043	0.056	0.116	-0.089	-0.006	0.061	0.089	0.097	0.126	0.069	0	0.031	0.083
DNAH11 (UniProt Q96DT5)	0.038	0.103	0.126	-0.285	0.047	-0.001	0.041	-0.019	-0.012	-0.137	-0.109	0.064	-0.13	0.044	-0.007	0.199	-0.15	0.17	0.111	-0.051
EDEM2 (UniProt Q9BV94)	0.181	-0.014	-0.062	-0.138	-0.009	-0.071	0.065	-0.001	0.009	0.022	-0.064	-0.001	-0.084	-0.204	0.036	-0.032	-0.149	0.095	0.013	0.21
DMXL1 (UniProt Q9Y485)	-0.005	0.002	-0.035	0.028	-0.085	-0.231	0.019	0.042	-0.005	0.069	-0.075	-0.004	0.025	0.017	0.044	0.008	0.032	0.043	0.076	0.068
EXOC5 (UniProt O00471)	-0.062	-0.002	-0.01	0.015	-0.03	-0.344 (active)	0.014	0.078	0	-0.061	0.006	-0.022	-0.007	0.056	0.017	0.046	0.08	-0.028	0.118	0.031
DNAAF2 (UniProt Q9NVR5)	-0.02	-0.023	0.014	0.022	0.013	-0.025	-0.054	-0.023	0	-0.013	-0.037	-0.043	-0.046	-0.038	-0.034	0.043	-0.038	-0.065	0	-0.009
CTSA (UniProt P10619)	-0.006	0.017	0.038	-0.027	0.027	-0.204	-0.017	0.014	0.014	-0.058	-0.033	0.011	-0.02	0.003	-0.016	-0.013	-0.039	-0.047	0.117	0
DYNC1I2 isoform 5 (UniProt Q13409)	0.022	0.016	0.022	0.013	-0.003	0.041	0.062	-0.019	-0.015	-0.032	-0.008	-0.03	-0.006	0.028	0.043	-0.009	0.005	-0.007	-0.005	-0.013
EXOC7 (UniProt Q9UPT5)	-0.047	-0.029	0.002	0.049	-0.109	-0.276	0.044	0.043	0.041	0.045	-0.116	-0.057	-0.014	-0.05	0.065	0.032	0.07	0.079	0.09	0.036
FAM160B1 (UniProt Q5W0V3)	0.019	0.012	0.03	0.005	-0.05	-0.285 (active)	0.019	-0.019	-0.036	-0.051	0.033	0.128	-0.019	0.051	-0.023	0.149	0.034	0.014	0.016	0.109
DOHH (UniProt Q9BU89)	0.127	0.137	0.103	0.004	0.244	0.045	-0.106	0.011	0.02	0.189	0.083	-0.069	0.084	-0.091	-0.144	0.001	-0.059	-0.063	-0.068	-0.274
